These results are taken from ChEMBL document CHEMBL1961873, “Compounds: GSK PKIS; Assays: Nanosyn kinase panel” (2012).

In assay [1] the target is T1, Aurora kinase A (Homo sapiens) (UniProt O14965).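 Further: values are mean percent inhibition.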
T1 sequence (whole entry): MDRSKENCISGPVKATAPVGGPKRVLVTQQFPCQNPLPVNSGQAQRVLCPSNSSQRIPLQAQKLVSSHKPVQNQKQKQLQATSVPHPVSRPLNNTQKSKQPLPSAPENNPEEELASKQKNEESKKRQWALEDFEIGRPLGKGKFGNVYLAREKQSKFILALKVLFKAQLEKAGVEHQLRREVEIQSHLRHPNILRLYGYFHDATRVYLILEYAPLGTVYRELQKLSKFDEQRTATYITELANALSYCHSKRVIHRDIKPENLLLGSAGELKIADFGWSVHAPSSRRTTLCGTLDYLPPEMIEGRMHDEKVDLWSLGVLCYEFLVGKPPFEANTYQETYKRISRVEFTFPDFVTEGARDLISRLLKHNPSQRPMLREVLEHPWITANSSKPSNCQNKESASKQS
The note with it: at 1 µM.

For assay [2], the target named is Aurora kinase B (Homo sapiens) (UniProt Q96GD4). Particulars: at 0.1 µM.
For assay [3] the target is unchanged. The note with it: at 1 µM.
The target of assay [4] is T2, Aurora kinase C (Homo sapiens) (UniProt Q9UQB9).
T2 sequence (whole entry): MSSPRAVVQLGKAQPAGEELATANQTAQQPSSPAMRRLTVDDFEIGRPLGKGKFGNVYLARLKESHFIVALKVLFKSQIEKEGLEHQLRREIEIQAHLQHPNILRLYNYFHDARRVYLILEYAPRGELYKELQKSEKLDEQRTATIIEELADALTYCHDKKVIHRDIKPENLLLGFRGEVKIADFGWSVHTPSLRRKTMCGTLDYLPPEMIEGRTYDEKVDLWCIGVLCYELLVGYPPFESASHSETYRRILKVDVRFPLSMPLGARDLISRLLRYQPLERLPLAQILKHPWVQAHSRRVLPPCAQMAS
Particulars: at 0.1 µM.

Assay [5] deals with T2, Aurora kinase C (Homo sapiens). The note with it: at 1 µM.
The target in assay [6] is Serine/threonine-protein kinase 10 (Homo sapiens) (UniProt O94804). Particulars: at 0.1 µM.
Assay [7] has the same target. The note with it: at 1 µM.
For assay [8], the target named is T3, Mitogen-activated protein kinase kinase kinase kinase 2 (Homo sapiens) (UniProt Q12851).
T3 sequence (whole entry): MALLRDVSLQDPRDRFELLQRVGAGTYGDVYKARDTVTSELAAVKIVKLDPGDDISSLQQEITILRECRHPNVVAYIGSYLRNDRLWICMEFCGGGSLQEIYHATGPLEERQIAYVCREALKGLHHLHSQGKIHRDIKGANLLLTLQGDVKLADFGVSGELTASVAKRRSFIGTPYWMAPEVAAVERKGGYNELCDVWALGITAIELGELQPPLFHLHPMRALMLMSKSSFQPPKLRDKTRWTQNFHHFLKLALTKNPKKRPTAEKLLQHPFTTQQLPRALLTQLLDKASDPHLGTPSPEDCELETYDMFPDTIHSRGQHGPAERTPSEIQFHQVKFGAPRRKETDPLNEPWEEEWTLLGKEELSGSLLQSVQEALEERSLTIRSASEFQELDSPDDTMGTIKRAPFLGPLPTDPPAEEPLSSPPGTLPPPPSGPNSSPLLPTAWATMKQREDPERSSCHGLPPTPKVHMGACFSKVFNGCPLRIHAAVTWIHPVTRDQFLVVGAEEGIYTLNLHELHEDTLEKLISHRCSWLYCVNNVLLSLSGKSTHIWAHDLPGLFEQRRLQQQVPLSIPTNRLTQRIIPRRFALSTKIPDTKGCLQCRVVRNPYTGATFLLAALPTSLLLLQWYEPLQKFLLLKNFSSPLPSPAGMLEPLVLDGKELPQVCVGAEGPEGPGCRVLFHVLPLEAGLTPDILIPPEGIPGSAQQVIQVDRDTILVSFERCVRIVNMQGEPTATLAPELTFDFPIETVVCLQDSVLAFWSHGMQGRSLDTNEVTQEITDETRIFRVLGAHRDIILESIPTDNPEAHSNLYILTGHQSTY
The note with it: at 0.1 µM.

Assay [9] concerns the target T3, Mitogen-activated protein kinase kinase kinase kinase 2 (Homo sapiens). The note with it: at 1 µM.
For assay [10], the target named is Mitogen-activated protein kinase kinase kinase kinase 4 (Homo sapiens) (UniProt O95819). The note with it: at 0.1 µM.
Assay [11] shares this target. The note with it: at 1 µM.
The target of assay [12] is Dual specificity mitogen-activated protein kinase kinase 1 (Homo sapiens) (UniProt Q02750). The note with it: at 0.1 µM.
The target is the same in assay [13]. Particulars: at 1 µM.
Assay [14] concerns the target Misshapen-like kinase 1 (Homo sapiens) (UniProt Q8N4C8). Particulars: at 0.1 µM.
The target is the same in assay [15]. Particulars: at 1 µM.
Assay [16] has as its target T4, Serine/threonine-protein kinase 4 (Homo sapiens) (UniProt Q13043).
T4 sequence (whole entry): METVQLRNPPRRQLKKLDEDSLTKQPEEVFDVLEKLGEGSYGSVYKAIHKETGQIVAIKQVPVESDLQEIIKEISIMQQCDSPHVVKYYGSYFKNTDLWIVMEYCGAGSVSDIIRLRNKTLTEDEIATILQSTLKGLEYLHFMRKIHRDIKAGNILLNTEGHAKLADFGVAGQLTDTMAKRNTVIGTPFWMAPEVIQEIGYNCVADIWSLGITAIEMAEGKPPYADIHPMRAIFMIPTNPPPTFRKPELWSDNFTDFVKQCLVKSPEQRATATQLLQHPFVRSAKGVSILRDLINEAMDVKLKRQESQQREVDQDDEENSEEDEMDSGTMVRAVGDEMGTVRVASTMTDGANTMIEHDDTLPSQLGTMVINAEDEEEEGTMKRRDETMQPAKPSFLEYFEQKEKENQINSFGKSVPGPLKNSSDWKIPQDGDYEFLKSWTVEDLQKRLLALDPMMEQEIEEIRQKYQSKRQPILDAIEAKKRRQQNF
Particulars: at 0.1 µM.

Assay [17] has as its target T4, Serine/threonine-protein kinase 4 (Homo sapiens). Particulars: at 1 µM.
For assay [18], the target named is T5, Serine/threonine-protein kinase 3 (Homo sapiens) (UniProt Q13188).
T5 sequence (whole entry): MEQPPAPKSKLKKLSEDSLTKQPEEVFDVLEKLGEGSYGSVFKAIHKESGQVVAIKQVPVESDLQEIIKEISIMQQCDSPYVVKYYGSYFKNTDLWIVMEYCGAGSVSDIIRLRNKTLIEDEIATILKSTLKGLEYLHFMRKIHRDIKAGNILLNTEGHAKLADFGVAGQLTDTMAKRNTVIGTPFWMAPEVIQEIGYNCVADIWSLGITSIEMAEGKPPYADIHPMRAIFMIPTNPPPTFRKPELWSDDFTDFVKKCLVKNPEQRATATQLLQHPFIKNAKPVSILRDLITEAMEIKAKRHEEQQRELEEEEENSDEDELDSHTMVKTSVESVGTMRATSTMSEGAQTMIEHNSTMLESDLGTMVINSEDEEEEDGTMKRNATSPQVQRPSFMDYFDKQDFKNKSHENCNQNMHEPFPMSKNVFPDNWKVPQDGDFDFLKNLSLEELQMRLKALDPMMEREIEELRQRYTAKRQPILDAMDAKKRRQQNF
The note with it: at 0.1 µM.

Assay [19] concerns the target T5, Serine/threonine-protein kinase 3 (Homo sapiens). The note with it: at 1 µM.
For assay [20], the target named is Serine/threonine-protein kinase 26 (Homo sapiens) (UniProt Q9P289). Particulars: at 0.1 µM.
Serine/threonine-protein kinase 26 (Homo sapiens), sequence (Q9P289 2-416 limits assumed): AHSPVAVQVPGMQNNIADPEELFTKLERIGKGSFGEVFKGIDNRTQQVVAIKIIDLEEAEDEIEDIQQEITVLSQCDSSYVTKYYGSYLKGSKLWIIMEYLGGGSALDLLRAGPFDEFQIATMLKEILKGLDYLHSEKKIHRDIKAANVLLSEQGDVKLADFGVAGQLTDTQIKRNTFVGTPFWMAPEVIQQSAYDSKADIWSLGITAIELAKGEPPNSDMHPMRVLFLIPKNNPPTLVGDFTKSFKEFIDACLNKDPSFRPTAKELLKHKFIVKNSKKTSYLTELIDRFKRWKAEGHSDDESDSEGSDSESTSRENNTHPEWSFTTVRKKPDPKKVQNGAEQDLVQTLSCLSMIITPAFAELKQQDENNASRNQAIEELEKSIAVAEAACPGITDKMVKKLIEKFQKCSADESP

Misshapen-like kinase 1 (Homo sapiens), sequence (Q8N4C8 whole entry, looked up): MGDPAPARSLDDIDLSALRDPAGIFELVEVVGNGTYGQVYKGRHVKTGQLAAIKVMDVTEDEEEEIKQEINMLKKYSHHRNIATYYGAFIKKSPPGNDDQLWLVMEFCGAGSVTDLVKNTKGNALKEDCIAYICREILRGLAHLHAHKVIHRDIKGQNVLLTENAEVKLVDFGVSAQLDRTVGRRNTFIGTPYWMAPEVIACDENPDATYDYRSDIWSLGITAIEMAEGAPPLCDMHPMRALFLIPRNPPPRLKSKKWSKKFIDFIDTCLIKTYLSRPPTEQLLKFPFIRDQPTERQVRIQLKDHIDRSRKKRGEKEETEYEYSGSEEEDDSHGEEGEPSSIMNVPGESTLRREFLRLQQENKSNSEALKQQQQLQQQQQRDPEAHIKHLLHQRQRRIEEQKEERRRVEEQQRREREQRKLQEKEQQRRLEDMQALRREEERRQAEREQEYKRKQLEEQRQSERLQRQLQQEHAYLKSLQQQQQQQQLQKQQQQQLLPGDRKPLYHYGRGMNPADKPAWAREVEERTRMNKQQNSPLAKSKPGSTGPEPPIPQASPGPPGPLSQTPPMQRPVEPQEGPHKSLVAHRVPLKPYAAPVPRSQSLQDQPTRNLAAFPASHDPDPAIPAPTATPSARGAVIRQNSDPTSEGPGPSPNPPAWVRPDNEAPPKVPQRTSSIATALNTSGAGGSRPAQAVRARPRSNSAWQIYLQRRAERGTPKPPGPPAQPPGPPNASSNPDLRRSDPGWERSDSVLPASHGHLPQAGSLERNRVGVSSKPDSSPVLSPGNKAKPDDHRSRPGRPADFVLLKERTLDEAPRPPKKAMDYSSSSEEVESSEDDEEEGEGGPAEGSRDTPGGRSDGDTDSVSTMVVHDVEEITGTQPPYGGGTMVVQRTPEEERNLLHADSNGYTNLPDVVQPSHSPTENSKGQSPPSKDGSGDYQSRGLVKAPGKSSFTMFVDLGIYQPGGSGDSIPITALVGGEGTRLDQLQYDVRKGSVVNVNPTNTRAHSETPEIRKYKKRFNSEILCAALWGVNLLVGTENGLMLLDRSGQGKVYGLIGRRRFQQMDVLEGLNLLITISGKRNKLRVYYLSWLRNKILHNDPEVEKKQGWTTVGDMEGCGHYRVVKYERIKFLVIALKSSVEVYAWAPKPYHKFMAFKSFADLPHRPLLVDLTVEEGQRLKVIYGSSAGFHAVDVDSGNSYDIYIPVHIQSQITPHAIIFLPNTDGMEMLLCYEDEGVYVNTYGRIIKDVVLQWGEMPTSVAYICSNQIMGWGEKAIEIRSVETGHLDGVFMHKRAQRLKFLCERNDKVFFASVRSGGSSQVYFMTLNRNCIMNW
Serine/threonine-protein kinase 10 (Homo sapiens), sequence (O94804 whole entry, looked up): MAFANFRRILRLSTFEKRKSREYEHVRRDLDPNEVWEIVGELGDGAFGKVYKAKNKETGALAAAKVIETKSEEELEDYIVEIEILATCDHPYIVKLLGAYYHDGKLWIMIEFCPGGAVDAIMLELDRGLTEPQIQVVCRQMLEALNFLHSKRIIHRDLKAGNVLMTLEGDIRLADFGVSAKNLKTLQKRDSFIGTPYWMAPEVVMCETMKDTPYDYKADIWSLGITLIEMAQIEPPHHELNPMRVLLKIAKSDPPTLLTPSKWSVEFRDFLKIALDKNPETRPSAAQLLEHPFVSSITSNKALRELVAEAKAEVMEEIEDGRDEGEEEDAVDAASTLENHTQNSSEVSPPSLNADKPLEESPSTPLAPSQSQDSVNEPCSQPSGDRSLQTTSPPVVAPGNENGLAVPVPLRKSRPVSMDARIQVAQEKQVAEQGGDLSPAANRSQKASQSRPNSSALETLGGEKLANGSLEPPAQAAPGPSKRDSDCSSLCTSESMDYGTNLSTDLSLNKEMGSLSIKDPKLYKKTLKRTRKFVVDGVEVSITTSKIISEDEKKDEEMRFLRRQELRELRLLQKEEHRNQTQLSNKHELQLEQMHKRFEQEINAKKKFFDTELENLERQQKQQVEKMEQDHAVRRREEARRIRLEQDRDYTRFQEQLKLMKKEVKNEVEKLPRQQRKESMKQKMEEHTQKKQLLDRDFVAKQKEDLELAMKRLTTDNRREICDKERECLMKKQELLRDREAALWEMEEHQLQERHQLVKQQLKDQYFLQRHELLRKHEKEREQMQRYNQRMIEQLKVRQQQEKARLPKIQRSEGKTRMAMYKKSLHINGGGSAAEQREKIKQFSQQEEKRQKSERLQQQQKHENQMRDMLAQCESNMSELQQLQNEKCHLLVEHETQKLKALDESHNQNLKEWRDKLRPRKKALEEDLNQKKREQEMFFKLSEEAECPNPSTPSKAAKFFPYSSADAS
Dual specificity mitogen-activated protein kinase kinase 1 (Homo sapiens), sequence (Q02750 whole entry): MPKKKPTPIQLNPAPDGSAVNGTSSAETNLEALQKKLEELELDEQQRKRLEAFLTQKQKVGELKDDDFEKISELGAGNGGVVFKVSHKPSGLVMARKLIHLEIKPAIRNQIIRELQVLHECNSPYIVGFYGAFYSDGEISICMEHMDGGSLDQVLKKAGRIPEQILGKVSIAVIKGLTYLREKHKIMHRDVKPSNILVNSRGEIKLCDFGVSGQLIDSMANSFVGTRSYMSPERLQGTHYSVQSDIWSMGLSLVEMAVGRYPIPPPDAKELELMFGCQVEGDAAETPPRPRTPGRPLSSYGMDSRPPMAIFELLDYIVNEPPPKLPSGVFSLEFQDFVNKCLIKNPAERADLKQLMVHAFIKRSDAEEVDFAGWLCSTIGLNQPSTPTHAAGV
Mitogen-activated protein kinase kinase kinase kinase 4 (Homo sapiens), sequence (O95819 2-1239 limits assumed): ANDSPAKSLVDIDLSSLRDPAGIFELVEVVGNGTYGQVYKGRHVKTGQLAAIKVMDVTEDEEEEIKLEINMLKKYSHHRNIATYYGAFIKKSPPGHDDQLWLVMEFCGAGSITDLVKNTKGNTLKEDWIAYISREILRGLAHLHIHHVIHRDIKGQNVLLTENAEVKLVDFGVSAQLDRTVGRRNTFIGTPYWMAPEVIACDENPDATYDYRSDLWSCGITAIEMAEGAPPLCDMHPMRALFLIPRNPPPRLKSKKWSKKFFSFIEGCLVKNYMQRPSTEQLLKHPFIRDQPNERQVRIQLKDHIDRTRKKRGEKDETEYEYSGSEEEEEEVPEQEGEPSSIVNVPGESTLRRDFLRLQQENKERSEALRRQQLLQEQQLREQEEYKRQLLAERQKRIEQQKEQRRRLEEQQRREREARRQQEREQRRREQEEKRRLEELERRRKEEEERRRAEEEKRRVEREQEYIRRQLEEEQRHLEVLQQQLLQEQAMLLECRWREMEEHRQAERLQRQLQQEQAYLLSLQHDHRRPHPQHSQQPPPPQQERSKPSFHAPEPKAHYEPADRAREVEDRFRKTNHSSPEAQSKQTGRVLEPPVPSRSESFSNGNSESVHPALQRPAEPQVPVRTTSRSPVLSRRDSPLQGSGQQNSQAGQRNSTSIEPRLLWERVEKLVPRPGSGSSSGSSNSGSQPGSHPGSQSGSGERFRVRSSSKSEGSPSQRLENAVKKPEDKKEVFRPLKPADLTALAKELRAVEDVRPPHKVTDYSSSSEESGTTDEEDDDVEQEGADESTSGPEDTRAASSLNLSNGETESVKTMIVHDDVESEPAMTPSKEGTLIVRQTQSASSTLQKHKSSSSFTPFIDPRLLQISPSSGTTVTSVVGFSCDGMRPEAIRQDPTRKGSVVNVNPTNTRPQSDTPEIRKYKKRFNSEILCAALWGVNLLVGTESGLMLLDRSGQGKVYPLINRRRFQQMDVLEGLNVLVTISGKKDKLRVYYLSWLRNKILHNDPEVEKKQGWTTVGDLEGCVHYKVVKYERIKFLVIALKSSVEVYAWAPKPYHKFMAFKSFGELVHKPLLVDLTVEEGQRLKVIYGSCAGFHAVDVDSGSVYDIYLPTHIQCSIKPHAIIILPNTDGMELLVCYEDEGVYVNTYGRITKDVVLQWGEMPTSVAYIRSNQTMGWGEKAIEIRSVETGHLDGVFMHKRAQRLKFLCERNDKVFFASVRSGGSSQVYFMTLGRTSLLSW
Aurora kinase B (Homo sapiens), sequence (Q96GD4 whole entry): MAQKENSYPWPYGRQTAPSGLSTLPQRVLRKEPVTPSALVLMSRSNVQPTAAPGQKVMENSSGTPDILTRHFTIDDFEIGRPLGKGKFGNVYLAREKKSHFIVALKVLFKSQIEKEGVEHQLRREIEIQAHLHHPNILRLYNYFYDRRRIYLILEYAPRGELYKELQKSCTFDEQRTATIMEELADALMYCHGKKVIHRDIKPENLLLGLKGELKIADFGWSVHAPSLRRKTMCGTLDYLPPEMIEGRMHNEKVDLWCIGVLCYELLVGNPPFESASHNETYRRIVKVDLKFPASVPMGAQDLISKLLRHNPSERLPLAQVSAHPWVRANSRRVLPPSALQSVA

As for `CN1CCN(C(=O)c2ccc(NC(=O)Nc3ccc(N(C)c4ccnc(Nc5ccc(CS(C)(=O)=O)cc5)n4)cc3)cc2)CC1`, the inhibition was determined as 85.9% in assay [1]; 68.5% in assay [2]; 72.8% in assay [3]; 88.4% in [4]; 95.3% in [5]; 26.3% in assay [6]. The inhibition in assay [7] was 67.7%; in [8] it was 4.67%; in assay [9], 32.7%; in assay [10], 13%; in assay [11], 58.6%; in assay [12] it was 1.05%. Further, the inhibition was determined as 10.8% in [13]; 7.54% in [14]; 42.4% in assay [15]; 16.1% in [16]; 60.9% in assay [17]; 6.27% in assay [18]. Also, the inhibition was 28.3% in assay [19] and 1.7% in [20].
Take `COC(=O)Nc1nc2cc(Oc3ccc(NC(=O)Nc4cccc(Br)c4)cc3)ccc2[nH]1`: the inhibition in [1] worked out at 7.48%; in assay [2], 8.64%; in [3], 21%; in assay [4] it was 11.4%; in [5], 42.5%; in assay [6] it was 20.5%. For the same molecule, the inhibition in assay [7] came to 34.2%; in assay [8], 3.41%; in assay [9], 10.2%; in assay [10], 3.09%; in [11] it was 5.51%; in [12] it was 5.03%. Besides, the inhibition was found to be 4% in assay [13]; 4.61% in assay [14]; 5.66% in [15]; 3.52% in [16]; 2.71% in [17]; 3.41% in assay [18]. Moreover, the inhibition worked out at 3.92% in assay [19] and 0.49% in assay [20].
For the molecule `Cc1ccc(C(=O)NC2CC2)cc1-c1ccc2[nH]ncc2c1`, the inhibition in [1] was -1.72%; in [2] it was -2.69%; in assay [3], -0.44%; in assay [4], -3.29%; in assay [5], 0.5%; in assay [6] it was -0.03%. Moreover, the inhibition is -1.42% in assay [7]; -1.74% in assay [8]; 5.05% in assay [9]; -2.51% in assay [10]; -0.85% in assay [11]; -3.43% in assay [12]. In addition, the inhibition in [13] is -3.98%; in assay [14] it was -4.28%; in assay [15] it was -1.78%; in assay [16] it was -2.09%; in assay [17] it was 1.26%; in assay [18], -4.71%. Moreover, the inhibition is -2.04% in assay [19] and -0.05% in [20].
In the case of `COc1cc2ncnc(Nc3ccc(C)c(O)c3)c2cc1OC`, the inhibition worked out at 7.23% in assay [1]; 4.5% in [2]; 8.54% in [3]; 1.17% in assay [4]; 4.32% in assay [5]; 21.1% in assay [6]. Further, the inhibition stood at 70.1% in assay [7]; 2.26% in [8]; 5.63% in assay [9]; 7.16% in assay [10]; 21.4% in assay [11]; 6.11% in assay [12]. The inhibition was found to be 5.54% in [13]; 9.75% in assay [14]; 18% in assay [15]; 5.24% in [16]; 9.47% in assay [17]; 5.84% in assay [18]. For the same molecule, the inhibition in assay [19] is 8.26%; in assay [20], -1.09%.
On to `Cc1ccc2c(c1)/C(=N/Nc1ccc(S(N)(=O)=O)cc1)C(=O)N2`, for which the inhibition is 27.8% in [1]; 1.05% in [2]; 7.36% in assay [3]; 1.16% in [4]; 23.6% in [5]; 0.32% in [6]. The inhibition in [7] came out at 3.53%; in assay [8] it was 1.01%; in assay [9], 4.98%; in assay [10] it was 27.3%; in assay [11], 72.3%; in assay [12] it was 0.13%. In addition, the inhibition in assay [13] was found to be 1.05%; in [14] it was 16.2%; in [15], 61.8%; in [16], 16.4%; in assay [17], 65.9%; in [18], 11%. Further, the inhibition was 55% in assay [19] and 0.66% in assay [20].
Take `CN(C)CCCn1c(-c2nonc2N)nc2cnccc21`: the inhibition worked out at 6.09% in [1]; 3.93% in assay [2]; 4.46% in assay [3]; 0.95% in [4]; 6.01% in assay [5]; 3.09% in assay [6]. Besides, the inhibition came out at 6.11% in assay [7]; 2.05% in assay [8]; 4.37% in assay [9]; 5.05% in assay [10]; 6.52% in [11]; 4.6% in assay [12]. Moreover, the inhibition in assay [13] is 3.75%; in assay [14], 5.65%; in assay [15], 6.29%; in assay [16] it was 4.23%; in assay [17], 4.03%; in assay [18], 3.78%. In addition, the inhibition in [19] was 4.52%; in assay [20], -1.82%.
`COC(=O)c1cncc(/C=C/c2c(C)cc(O)cc2C)c1`: the inhibition is 8.18% in assay [1]; 2.38% in assay [2]; 9.6% in assay [3]; 2.3% in assay [4]; -1.31% in assay [5]; 5.36% in [6]. For the same molecule, the inhibition in assay [7] came out at 26.2%; in [8] it was 0.34%; in [9], 4.75%; in assay [10] it was 3.73%; in assay [11], 18.8%; in [12] it was 4.72%. The inhibition in assay [13] was 4.21%; in assay [14] it was 5.24%; in [15] it was 14.9%; in assay [16], 7.04%; in [17] it was 9.84%; in assay [18] it was 7.02%. For the same molecule, the inhibition is 9.92% in assay [19] and -1.08% in assay [20].

A word on the inhibition: it is the relative decrease from the control value, in per cent.
